Experiment [1] can be described thus: reducers of endogenous Her2 protein level, primary screen, SKBR3 breast tumor cells, AlphaScreen, ATP viability (AID 461;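 active = Her2 level under about 52% in both replicate screens, with viability over 70% of control, limit read from the data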;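 as to Her2 level: lower value means less Her2 protein in the cells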;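 as to viability: percent of carrier control wells set as 100% viability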). The note with it: 18-24 h, measured here: SKBR3 viability, ATP luminescence, at 10 µM. (In Alpha technology, singlet oxygen from a donor bead excites a nearby acceptor bead.)
In experiment [2] the target is Receptor tyrosine-protein kinase erbB-2 (Homo sapiens) (UniProt P04626). The experiment is described as above. The settings on record: 18-24 h, at 10 µM, stronger effect = lower value.
The nature of experiment [3]: SK-BR-3 cell growth inhibitors, pilot screen, 24 h, human (AID 572;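 active = viability at or below 10% of carrier control in both of two separate runs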;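 also: compound exposure lasted between 18 and 24 h rather than exactly 24 h; 100% = carrier-treated control wells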). The settings on record: SK-BR-3 viability, CellTiter-Glo luminescence, at 10 µM, stronger effect = lower value.
Experiment [4] can be described thus: HUVEC growth inhibition – cell-based, human, primary screen (AID 575;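 active = viability at or below 30% in both replicate assays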;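 also: 100% = median of untreated cell wells with 0.1% DMSO on each plate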). The settings on record: HUVEC proliferation, CellTiter-Glo luminescence, 72 h; at 10 µM; stronger effect = lower value.
Experiment [5] in a line: growth inhibitors of H69AR lung tumor, primary screen, human, duplicate replicates (AID 580).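 Also: 100% = mean luminescence of untreated wells and 0% = no signal.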 The settings on record: H69AR lung tumor cells viability, ATP luminescence, 72 h; at 10 µM; stronger effect = lower value.
Experiment [6] in a line: reversal of MRP1-mediated doxorubicin resistance, pilot screen, H69AR cells, doxorubicin co-treatment (AID 601;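 active = viability loss from added drug above about 55%, and viability with drug at most 40%, in both replicates, limit read from the data, passing the limit was not always enough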). The settings on record: CellTiter-Glo, 72 h, at 10 µM; for differential viability (reversal): stronger effect = higher value. In general terms: ATP-based viability assays read luminescence as a measure of living cells.
Experiment [7] is described as follows: 384-well plate pilot, post-Golgi transport modulator project, inhibition of yeast transport mutant growth (AID 636; in the data active = inhibition above about 31%). The settings on record: absorbance 615 nm, about 18 h, stronger effect = higher value.
A short description of experiment [8]: growth suppression of yeast trafficking mutant, preliminary HTS, modulators of trafficking downstream of Golgi apparatus project, 1536-format plate, OD 615 nm (AID 637; in the data active = inhibition above about 30%). The settings on record: yeast transport mutant growth, absorbance 615 nm, 18 h; stronger effect = higher value.
The nature of experiment [9]: OD615 S. cerevisiae growth inhibition, permissive medium, pilot counter-assay, permissive growth control for S. cerevisiae lifespan shortening project (AID 705;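 active = growth inhibition above 25% in both replicates, a cutoff set 3 SD above the mean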). The note with it: OD615, 24 h, at 10 µM, stronger effect = higher value.
A short description of experiment [10]: Restrictive medium S. cerevisiae growth inhibition, OD615, pilot screen of yeast lifespan reduction project, restrictive growth control (AID 706;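 active = growth inhibition above a set limit, 3 SD over mean compound inhibition, in both replicates, cut at about 43% in these data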;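 also: modified DeaD lifespan yeast strain shifted to restrictive glucose medium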). The note with it: OD615, 48 h, at 10 µM, stronger effect = higher value.
Experiment [11] can be described thus: viability gain of MRP-1-high H69AR cells under doxorubicin, pilot screen, MRP-1 activator project, CellTiter-Glo, duplicate (AID 807;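 active = viability increase at or above a cutoff of the median across tested compounds plus 3 SD, cut at about 8.5% in these data, passing the limit was not always enough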;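 also: compound pretreatment 18-22 h then 72 h combined with doxorubicin; 0% = doxorubicin alone and 100% = vehicle without doxorubicin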). The settings on record: H69AR viability with doxorubicin, CellTiter-Glo luminescence; at 10 µM; stronger effect = higher value.
A short description of experiment [12]: growth suppression of beta-catenin knockout HCT116, pilot screen, human colon tumor cells (AID 823;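 active = cell viability at or below a set limit in both duplicate runs, the limit being the all-compound median minus 4 SD, cut at about 23% in these data, passing the limit was not always enough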;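 also: 0% = wells killed by 20 µM Hyamine and 100% = untreated DMSO cell wells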). The note with it: CellTiter-Glo, 60 h, at 10 µM, stronger effect = lower value.
Experiment [13] is described as follows: growth suppression of PTEN-deleted HCT116, pilot screen, cell-based, HCT116 clonal line, CellTiter-Glo (AID 824;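 active = viability at or below 27.92% in each of two runs, the all-compound median minus 4 SD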;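 also: 0% = 20 µM Hyamine control and 100% = vehicle cell control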). The settings on record: 60 h, at 10 µM, stronger effect = lower value.
Experiment [14] can be described thus: inhibitors of the yeast RAM network, pilot screen, dse1pr::URA3 reporter, 5-FOA selection (AID 869;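 active = inhibition over a set limit, the all-compound mean plus 3 SD, in both replicate runs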;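 also: 0% = DMSO wells with no growth and 100% = 10 µM 1-NA-PP1 with full growth; RAM network block rescues cells from 5-FOA so hits raise OD615 growth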). The note with it: S. cerevisiae dse1pr::URA3 5-FOA growth, OD615, 2 d; at 10 µM; stronger effect = higher value; strain carries analog-sensitive mutant Cbk1 kinase.
The nature of experiment [15]: RAM signaling pathway blockade in yeast – S. cerevisiae, Pdr1DBD-CYC8 efflux-inhibited sensitized strain, primary screen (AID 1298;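 active = RAM network inhibition above 8.4% in each of two replicates, 3 SD over the compound average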;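 also: 0% = DMSO untreated cells without growth and 100% = 10 µM 1-NA-PP1 full growth; higher means more yeast growth rescued from 5-FOA killing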). The settings on record: S. cerevisiae cbk1-as DSE1-URA3 strain, 5-FOA growth OD615, 2 d; at 50 µM; stronger effect = higher value.
Setting [16] is: H69AR cells + 2 uM doxorubicin, measured here: viability with 2 uM doxorubicin, stronger effect = lower value.
Setting [17] is: H69AR cells, compound alone cytotoxicity.

Molecules are shown by their SMILES. Inconclusive results are not listed. Activity calls are given as the source filed them.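 The calls were made as follows, unless noted: active = viability at or under a set limit in both replicates, limit being median viability minus 3 SD (cut at about 48% in these data, passing the limit was not always enough); inconclusive = at or under the limit in just one replicate; inactive = at or above the limit in both replicates.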

Receptor tyrosine-protein kinase erbB-2 (Homo sapiens), sequence (P04626 whole entry, looked up): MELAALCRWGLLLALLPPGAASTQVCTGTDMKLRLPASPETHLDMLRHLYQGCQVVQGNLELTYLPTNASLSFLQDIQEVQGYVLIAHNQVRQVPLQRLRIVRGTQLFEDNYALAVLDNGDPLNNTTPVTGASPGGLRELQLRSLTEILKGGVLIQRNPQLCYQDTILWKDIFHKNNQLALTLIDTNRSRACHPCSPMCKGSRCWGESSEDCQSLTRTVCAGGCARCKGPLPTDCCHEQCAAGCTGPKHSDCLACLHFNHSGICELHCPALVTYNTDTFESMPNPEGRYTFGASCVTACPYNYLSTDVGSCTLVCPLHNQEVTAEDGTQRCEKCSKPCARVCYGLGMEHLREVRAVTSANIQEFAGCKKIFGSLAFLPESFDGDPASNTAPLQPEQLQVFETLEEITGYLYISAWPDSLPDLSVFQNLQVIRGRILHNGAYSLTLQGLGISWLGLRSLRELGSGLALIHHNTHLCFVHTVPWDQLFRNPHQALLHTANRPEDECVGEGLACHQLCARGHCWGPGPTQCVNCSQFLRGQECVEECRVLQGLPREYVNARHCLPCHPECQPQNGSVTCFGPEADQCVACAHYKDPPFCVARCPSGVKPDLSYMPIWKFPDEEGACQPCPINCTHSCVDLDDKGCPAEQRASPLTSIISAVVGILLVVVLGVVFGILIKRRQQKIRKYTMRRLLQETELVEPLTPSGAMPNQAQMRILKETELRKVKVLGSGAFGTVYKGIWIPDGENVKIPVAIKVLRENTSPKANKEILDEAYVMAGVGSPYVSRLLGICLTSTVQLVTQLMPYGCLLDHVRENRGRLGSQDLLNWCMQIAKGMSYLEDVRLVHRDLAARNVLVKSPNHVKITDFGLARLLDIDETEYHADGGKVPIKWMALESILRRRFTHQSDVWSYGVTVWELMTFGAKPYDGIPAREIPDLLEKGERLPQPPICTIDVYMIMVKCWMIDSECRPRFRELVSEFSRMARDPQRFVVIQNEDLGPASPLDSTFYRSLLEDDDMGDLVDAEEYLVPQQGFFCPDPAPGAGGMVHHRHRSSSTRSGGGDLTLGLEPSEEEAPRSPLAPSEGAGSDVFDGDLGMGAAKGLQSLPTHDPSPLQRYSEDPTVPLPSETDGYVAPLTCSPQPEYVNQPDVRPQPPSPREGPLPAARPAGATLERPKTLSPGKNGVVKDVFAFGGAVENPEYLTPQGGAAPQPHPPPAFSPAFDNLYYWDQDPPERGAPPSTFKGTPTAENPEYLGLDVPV

For orientation: viability means a read-out of living cells in per cent, often relative to untreated cells. One may read the inhibition as the relative decrease from the control value, in per cent. In the case of `CC(=O)NC(CCS(C)(=O)=O)C(=O)Nc1cc(C)on1` (stereo not drawn), the viability is 119% in experiment [1]; 119% (inactive) in [3]; 105% (inactive) in experiment [4]; 99.1% (inactive) in [5]; 92.1% in [6] (setting [16]); 99.1% in experiment [6] (setting [17]). Further, the viability is 104% (inactive) in [12] and 95.7% (inactive) in [13]. Moreover, in experiment [2], the Her2 level was 106% (inactive). Also, the differential viability (reversal) in experiment [6] (H69AR cells + 2 uM doxorubicin) was 7% (inactive). In addition, the inhibition in [7] was -4.67% (inactive); in experiment [8] it was 0% (inactive); in [14], 1.99% (inactive). For the same compound, the growth inhibition was -14.1% (inactive) in experiment [9] and -22.3% (inactive) in [10]. Further, the viability increase in experiment [11] is 1% (inactive). Moreover, the RAM network inhibition in experiment [15] is 0.32% (inactive).
Take `CC(CCc1ccco1)NC(=O)Cn1ncc2c1-c1ccccc1OC2` (stereo not drawn): the viability was 93% in experiment [1]; 93% (inactive) in [3]; 90.8% (inactive) in experiment [4]; 92.9% (inactive) in [5]; 81% in experiment [6] (setting [16]); 92.9% in experiment [6] (setting [17]). The viability in [12] was 101% (inactive); in experiment [13] it was 91.3% (inactive). Also, in experiment [2], the Her2 level was 90% (inactive). The differential viability (reversal) in experiment [6] (H69AR cells + 2 uM doxorubicin) is 11.9% (inactive). Besides, the inhibition in experiment [7] is -2.4% (inactive); in experiment [8], -0.66% (inactive); in experiment [14], 1.11% (inactive). Also, the figures for the growth inhibition in experiment [9] and in experiment [10] were -5.12% (inactive) and -19% (inactive), respectively. The viability increase in experiment [11] is -4.45% (inactive). Moreover, the RAM network inhibition in experiment [15] is 7.86% (inactive).
As to `CN(C)CCCNC(=O)CCC1CCCCC1`, the viability in experiment [1] is 93%; in [3] it was 93% (inactive); in experiment [4], 101% (inactive); in [5], 94% (inactive); in experiment [6] (setting [16]), 84.9%; in [6] (setting [17]) it was 94%. In addition, the viability in [12] is 99.5% (inactive); in experiment [13], 107% (inactive). Moreover, in experiment [2], the Her2 level is 78% (inactive). In [6] (H69AR cells + 2 uM doxorubicin), the differential viability (reversal) is 9.09% (inactive). For the same compound, the results for the inhibition in [7], in [8] and in [14] were -7.16% (inactive), 1.17% (inactive) and 0.2% (inactive), respectively. Besides, the growth inhibition in experiment [9] is -1.1% (inactive); in experiment [10], -3.73% (inactive). In addition, in [11], the viability increase was 0.26% (inactive). In addition, the RAM network inhibition in experiment [15] is 6.01% (inactive).
As to `CC(=O)NC(CCS(C)(=O)=O)C(=O)Nc1cccc(C)c1C` (stereo not drawn), the viability is 89.5% in experiment [1]; 89.5% (inactive) in [3]; 86.8% (inactive) in [4]; 75.9% (inactive) in experiment [5]; 91.3% in experiment [6] (setting [16]); 75.9% in experiment [6] (setting [17]). In addition, the viability in experiment [12] is 105% (inactive); in experiment [13] it was 100% (inactive). Also, the Her2 level in experiment [2] is 93.5% (inactive). The differential viability (reversal) in experiment [6] (H69AR cells + 2 uM doxorubicin) was -15.4% (inactive). In addition, the inhibition in experiment [7] was -5.2% (inactive); in [8], 4.33% (inactive); in [14], 0.395% (inactive). Also, the growth inhibition was -7.1% (inactive) in [9] and -8.2% (inactive) in experiment [10]. In experiment [11], the viability increase was 0.19% (inactive). For the same compound, in experiment [15], the RAM network inhibition was 3.33% (inactive).
`CCOc1ccc(CCN2C(=O)C3C4C=CC(C4)C3C2=O)cc1OCC` (stereo not drawn): the viability is 96% in experiment [1]; 96% (inactive) in [3]; 97.7% (inactive) in [4]; 87.9% (inactive) in [5]; 83.4% in experiment [6] (setting [16]); 87.9% in [6] (setting [17]). The results for the viability in experiment [12] and in experiment [13] were 102% (inactive) and 101% (inactive), respectively. Besides, the Her2 level in experiment [2] is 93.5% (inactive). In addition, in experiment [6] (H69AR cells + 2 uM doxorubicin), the differential viability (reversal) is 4.56% (inactive). Besides, the inhibition in [7] is -6.27% (inactive); in experiment [8], -1.67% (inactive); in [14], 1.38% (inactive). Further, the growth inhibition in experiment [9] was 0.49% (inactive); in [10] it was 3.99% (inactive). In addition, the viability increase in experiment [11] is -0.38% (inactive). For the same compound, the RAM network inhibition in [15] was 1.5% (inactive).
As for `CCCOC(=O)C1C2C=CC3(CN(c4cccc(Cl)c4)C(=O)C13)O2` (stereo not drawn), the viability in [1] is 102%; in experiment [3], 102% (inactive); in [4], 90.4% (inactive); in [5] it was 83% (inactive); in experiment [6] (setting [16]), 93.8%; in experiment [6] (setting [17]) it was 83%. Also, the figures for the viability in experiment [12] and in [13] were 101% (inactive) and 97.4% (inactive), respectively. The Her2 level in [2] is 85% (inactive). Further, the differential viability (reversal) in experiment [6] (H69AR cells + 2 uM doxorubicin) is -10.8% (inactive). For the same compound, the values for the inhibition in experiment [7], in experiment [8] and in experiment [14] were -2.93% (inactive), -0.16% (inactive) and -0.245% (inactive), respectively. The growth inhibition is -4.19% (inactive) in [9] and -9.97% (inactive) in experiment [10]. Moreover, the viability increase in [11] was -2.05% (inactive). Also, the RAM network inhibition in experiment [15] is 3.71% (inactive).
For `CCCCCn1c(CCNC(=O)CCC)nc2ccccc21`, the viability in experiment [1] is 96.5%; in experiment [3], 96.5% (inactive); in experiment [4], 79.6% (inactive); in experiment [5], 87.4% (inactive); in [6] (setting [16]), 82.4%; in experiment [6] (setting [17]), 87.4%. Further, the viability in experiment [12] is 94% (inactive); in [13], 87.2% (inactive). For the same compound, in experiment [2], the Her2 level is 102% (inactive). Further, the differential viability (reversal) in [6] (H69AR cells + 2 uM doxorubicin) is 5.08% (inactive). For the same compound, the inhibition in [7] is -4.67% (inactive); in [8], 1.17% (inactive); in [14], 1.89% (inactive). Further, the growth inhibition in experiment [9] is -0.135% (inactive); in experiment [10], -11.5% (inactive). For the same compound, in experiment [11], the viability increase was -1.41% (inactive). Also, in experiment [15], the RAM network inhibition was 2.6% (inactive).
Turning to `O=C(CCN1C(=O)c2ccccc2C1=O)Nc1ccc(F)cc1`, the viability in [1] was 108%; in experiment [3] it was 108% (inactive); in experiment [4], 116% (inactive); in experiment [5] it was 104% (inactive); in experiment [6] (setting [16]), 90.6%; in experiment [6] (setting [17]) it was 104%. Besides, the viability was 107% (inactive) in [12] and 110% (inactive) in experiment [13]. In addition, the Her2 level in experiment [2] was 76% (inactive). Besides, in experiment [6] (H69AR cells + 2 uM doxorubicin), the differential viability (reversal) was 12.9% (inactive). For the same compound, the inhibition in experiment [7] was -1.95% (inactive); in [8] it was -7% (inactive); in experiment [14], 1.6% (inactive). For the same compound, the results for the growth inhibition in [9] and in experiment [10] were -8.49% (inactive) and -11.6% (inactive), respectively. In addition, in [11], the viability increase was 3.01% (inactive). Further, the RAM network inhibition in experiment [15] is -0.26% (inactive).
Take `CC(C)(NC(=O)N1CCCC1)c1cccc(C(C)(C)NC(=O)N2CCCC2)c1`: the viability was 98% in [1]; 98% (inactive) in experiment [3]; 97.7% (inactive) in experiment [4]; 95.5% (inactive) in experiment [5]; 90.3% in experiment [6] (setting [16]); 95.5% in experiment [6] (setting [17]). Moreover, the figures for the viability in [12] and in experiment [13] were 100% (inactive) and 97.4% (inactive), respectively. The Her2 level in [2] was 81.5% (inactive). The differential viability (reversal) in [6] (H69AR cells + 2 uM doxorubicin) is 5.27% (inactive). Moreover, the results for the inhibition in experiment [7], in experiment [8] and in experiment [14] were -4.42% (inactive), -4% (inactive) and 0.535% (inactive), respectively. The growth inhibition was 0.795% (inactive) in experiment [9] and 3.39% (inactive) in experiment [10]. In addition, the viability increase in experiment [11] was -0.99% (inactive). Also, the RAM network inhibition in [15] is 0.88% (inactive).

These data come from PubChem BioAssay.
